# Publication PMC5540273 (PLoS ONE, 2017)
# “And” between values parts separate entries of the source, which are not always exact repeats. Equal entries are not always repeated. Where two headings read alike, the source gives them in different places.
# Experiments:
# MRCKA = conditions: concentration: 1 μM, replicates: in singlicate, n = 1
# MRCKB = tested on: T1, MRCKB; conditions: concentration: 1 μM, replicates: in singlicate; n = 1
# T1 construct: gene CDC42BPB
# MST1R = conditions: concentration: 1 μM, replicates: in singlicate, n = 1
# MST1 = tested on: T2, MST1; conditions: concentration: 1 μM, replicates: in singlicate; n = 1
# T2 construct: gene STK4
# MST2 = tested on: T3, MST2; conditions: concentration: 1 μM, replicates: in singlicate, n = 1
# T3 construct: gene STK3
# MST3 = tested on: T4, MST3; conditions: concentration: 1 μM, replicates: in singlicate; n = 1
# T4 construct: gene STK24
# MST4 = conditions: concentration: 1 μM, replicates: in singlicate; n = 1
# MTOR = conditions: concentration: 1 μM, replicates: in singlicate, n = 1
# MUSK = conditions: concentration: 1 μM, replicates: in singlicate; n = 1
# MYLK2 = conditions: concentration: 1 μM, replicates: in singlicate; n = 1
# 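Also: KINOMEscan kinase panel screen.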
SMILES,%Inh (MRCKA),%Inh (MRCKB),%Inh (MST1R),%Inh (MST1),%Inh (MST2),%Inh (MST3),%Inh (MST4),%Inh (MTOR),%Inh (MUSK),%Inh (MYLK2),%Inh (MRCKA; 1 µM),%Inh (MST1R; 1 µM),%Inh (MST2; 1 µM),%Inh (MTOR; 1 µM)
Cl.O=S(=O)(c1cccc(F)c1)c1ccc(Nc2ncnc3cc(Br)sc23)cc1Cl [GSK306886],18%,9%,20%,0%,9%,2%,0%,12%,8%,3%,–,–,–,–
C[C@H]1CC[C@@H](C(=O)Nc2ccccc2)CN1c1cc(-c2ccc3c(N)n[nH]c3c2)nc(N)n1 [GSK2283293],65%,0%,17%,0%,0%,0%,0%,8%,13%,1%,–,–,–,–
Cl.Cl.c1ccc(-c2cc3ccncc3cc2OC2CCNCC2)cc1 [GSK1122999],52%,17%,53%,21%,6%,12%,0%,12%,13%,20%,–,–,–,–
O=C(Nc1ccccc1)Nc1ccc(Oc2ccc3nccn3n2)cc1,0%,0%,18%,0%,0%,11%,0%,12%,9%,0%,–,–,–,–
CS(=O)(=O)CCNCc1nc(-c2ccc3ncnc(Nc4ccc(OCc5cccc(F)c5)c(Cl)c4)c3c2)cs1.Cl [GW583340],0%,0%,38%,0%,8%,15%,0%,4%,0%,0%,–,–,–,–
c1ccc(-c2ccc3c(-c4ccnc(Nc5ccc6c(c5)OCCO6)n4)cnn3n2)cc1 [GW818941],11%,6%,41%,23%,4%,1%,0%,17%,16%,27%,–,–,–,–
NC(=O)c1sc(-n2cnc3ccccc32)cc1OCc1ccccc1F [GSK1024306],17%,0%,9%,0%,0%,0%,0%,19%,0%,7%,–,–,–,–
CC(C)N1CCC(n2cnc(-c3ccc(F)cc3)c2-c2ccnc(N)n2)CC1 [SB-223132],18%,0%,0%,0%,0%,29%,0%,27%,0%,6%,–,–,–,–
O=C(Nc1n[nH]c2nc(-c3ccco3)c(Br)cc12)c1ccc(CN2CCCC2)cc1.O=C(O)[C@H](O)[C@@H](O)C(=O)O [SB-742352],0%,0%,0%,0%,17%,0%,9%,0%,9%,96.3%,–,–,–,–
COc1ccc(-c2nc3n(c2-c2ccncc2)CCC3)cc1 [SKF-104493],–,0%,–,0%,–,0%,0%,–,3%,0%,0% and 2%,19% and 14%,4% and 16%,0% and 11%
CCCc1ccc(S(=O)(=O)NC2CCN(c3ccnc(Nc4ccc(OC)cc4)n3)C2)cc1 (stereo not drawn) [GSK1379737],10%,0%,39%,65%,0%,0%,0%,28%,9%,0%,–,–,–,–
FC(F)(F)c1cc(Nc2nccc(-c3c(-c4ccc(Cl)cc4)nn4ncccc34)n2)ccc1Cl [GW829351],0%,9%,0%,0%,3%,0%,0%,0%,0%,0%,–,–,–,–
O=C(NCCCN1CCCC1=O)c1cnc(NCc2cc(Cl)ccc2Cl)nc1NC1CCNCC1,0%,0%,72%,8%,0%,32%,44%,36%,7%,1%,–,–,–,–
Clc1ccc(-c2cc(-c3c[nH]nc3-c3ccccn3)ccn2)cc1 [GW681251],0%,1%,0%,0%,0%,0%,0%,20%,12%,0%,–,–,–,–
C[C@@H]1CCN(C(=O)CO)C[C@@H]1N(C)c1ncnc2[nH]ccc12,0%,100%,21%,12%,0%,11%,0%,55%,0%,2%,–,–,–,–
COc1ccc(Nc2nccc(N3CCC(NC(=O)Nc4ccc5c(c4)OCO5)C3)n2)cc1 (stereo not drawn) [GSK1379745],11%,0%,0%,6%,0%,32%,0%,35%,17%,6%,–,–,–,–
Cn1ccc2ncnc(Oc3ccc(NC(=O)Nc4cccnc4)c(Cl)c3)c21,0%,0%,15%,12%,0%,10%,0%,0%,7%,0%,–,–,–,–

SMILES,%Inh (MRCKA),%Inh (MRCKB),%Inh (MST1R),%Inh (MST1),%Inh (MST2),%Inh (MST3),%Inh (MST4),%Inh (MTOR),%Inh (MUSK),%Inh (MYLK2),%Inh (MRCKA; 1 µM),%Inh (MST1R; 1 µM),%Inh (MST2; 1 µM),%Inh (MTOR; 1 µM)
CSc1nn2c(=O)cc(N3CCOCC3)nc2n1Cc1cccc(Cl)c1Cl [GSK2347225],29%,4%,59%,6%,0%,4%,0%,28%,16%,15%,–,–,–,–
CCn1c(-c2ccncc2)nc2cnccc21 [SB-735216],23%,0%,27%,0%,0%,0%,13%,0%,5%,15%,–,–,–,–
Cn1cc(-c2ccc3c(c2)CCN3C(=O)Cc2cccc(C(F)(F)F)c2)c2c(N)ncnc21 [GSK2606414],0%,0%,6%,14%,0%,0%,0%,0%,6%,24%,–,–,–,–
O=C(Nc1ccccc1F)NC1CCN(c2ccnc(Nc3ccc(F)cc3)n2)C1 (stereo not drawn) [GSK1379722],15%,0%,38%,0%,0%,0%,0%,17%,2%,12%,–,–,–,–
CCc1nc(-c2cccc(N(C)S(=O)(=O)c3ccccc3)c2)c(-c2ccnc(Nc3ccc(N4CCN(C(C)=O)CC4)nc3)n2)s1 [GSK1645895],0%,0%,40%,3%,16%,15%,0%,2%,1%,0%,–,–,–,–
Nc1nccc2scc(-c3ccc4c(c3)CCN4C(=O)Cc3cc(F)ccc3F)c12 [GSK2587663],15%,0%,35%,8%,3%,15%,0%,4%,10%,0%,–,–,–,–
Cc1cc(N2CCC(NS(=O)(=O)c3ccc(F)cc3)CC2)nc(Nc2cccc(C#N)c2)n1.O=C(O)C(F)(F)F [GSK1653537],0%,0%,17%,8%,0%,7%,0%,6%,8%,0%,–,–,–,–
Cc1ccc(O)cc1Nc1cc(C(F)(F)F)nc2ccc(-c3ccncc3)cc12 [GW630823],0%,0%,19%,0%,44%,18%,0%,0%,0%,4%,–,–,–,–
COc1ccc(NC(=O)Nc2ccc(C)c(-c3ccc(C(=O)Nc4ccncc4)cc3)c2)cc1 [GSK1398475],19%,0%,36%,0%,0%,0%,0%,4%,0%,0%,–,–,–,–
Nc1nc(-c2cccnc2)c(-c2ccnc3ccccc23)s1 [GW684083],0%,0%,18%,4%,10%,10%,0%,27%,11%,0%,–,–,–,–
CC(=O)Nc1n[nH]c2ncc(-c3ccccc3)cc12 [SB-548492],0%,10%,41%,0%,1%,5%,15%,6%,9%,37%,–,–,–,–
O=C(CCO)NCCn1ccc2ncnc(Nc3ccc(Oc4cccc(C(F)(F)F)c4)c(Cl)c3)c21,0%,2%,0%,0%,0%,0%,0%,31%,0%,0%,–,–,–,–
CS(=O)(=O)CCNCc1ccc(-c2ccc3ncnc(Nc4ccc(OCc5ccccc5)c(Cl)c4)c3c2)o1.Cl [GW574783],0%,2%,17%,23%,0%,0%,0%,30%,19%,16%,–,–,–,–
COc1cc2ncnc(Nc3ccc(OCc4ccccc4Br)c(Cl)c3)c2cc1OC.Cl [GI261590],23%,0%,48%,10%,0%,0%,0%,24%,12%,0%,–,–,–,–
Oc1ccc2ncnc(Nc3ccc(OCc4ccccc4)cc3)c2c1 [GI262866],12%,0%,13%,59%,0%,0%,0%,11%,17%,0%,–,–,–,–
Clc1cccc(-c2nc(Nc3ccncc3)c3ccccc3n2)c1 [GW873004],3%,42%,0%,27%,45%,9%,0%,36%,0%,0%,–,–,–,–
